# Results as given in PubChem BioAssay (NCI).
# The panel holds about 79,000 compounds, 15% with a hit somewhere; the sample as a whole holds those more often. A number with no mark means an inactive call. Activity calls are given as the source filed them. Cut-off read from the data, not from the text of the source: active = growth inhibition above about 70%; inactive = the rest.
# Assays:
# [1] = NCI Yeast Anticancer Drug Screen. Data for the rad50 strain (AID 155);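 note: 0% = growth of vehicle-only cultures of the same strain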; conditions: S. cerevisiae rad50 strain growth inhibition; at 50.0 µM; active compounds read high
# Procedure, shortened: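 Vehicle-treated cultures provide the reference for the growth inhibition reported for compound-exposed, repair-deficient yeast.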
# [2] = NCI Yeast Anticancer Drug Screen. Data for the mec2-1 strain (AID 157); conditions: S. cerevisiae mec2-1 strain, at 50.0 µM, active compounds read high
# Procedure, shortened: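 Strain: mec2-1 (DNA repair/cell cycle alteration). Compound exposure, then growth measured; inhibition expressed relative to vehicle.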
# [3] = NCI Yeast Anticancer Drug Screen. Data for the sgs1 mgt1 strain (AID 161);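 note: 0% = growth of cultures given vehicle only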; conditions: S. cerevisiae sgs1 mgt1 strain, at 50.0 µM, active compounds read high
# Procedure, shortened: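 Mutant yeast exposed to compound; growth scored against vehicle-only wells.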
# [4] = NCI Yeast Anticancer Drug Screen. Data for the cln2 rad14 strain (AID 165);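 note: 0% = growth equal to vehicle treated cultures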; conditions: S. cerevisiae cln2 rad14 strain, at 50.0 µM, active compounds read high
# Procedure, shortened: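 Compounds are applied to the cln2 rad14 yeast strain, and growth is then compared with that of vehicle-treated cultures to give inhibition.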
# [5] = NCI Yeast Anticancer Drug Screen. Data for the bub3 strain (AID 167); conditions: S. cerevisiae bub3 mutant strain, at 50.0 µM, active compounds read high
# Procedure, shortened: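 Mutant yeast screening strain plus compound; vehicle-treated cultures serve as the 0% inhibition reference.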
# [6] = NCI Yeast Anticancer Drug Screen. Data for the mlh1 rad18 strain (AID 175); conditions: S. cerevisiae mlh1 rad18 strain growth inhibition; at 50.0 µM; active compounds read high
# Procedure, shortened: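 Read-out is yeast growth inhibition, calculated against vehicle-only controls. The compound was applied to a strain engineered with DNA damage repair alterations.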
SMILES,growth inhibition [1],growth inhibition [2],growth inhibition [3],growth inhibition [4],growth inhibition [5],growth inhibition [6]
S=C(NCN1CCNCC1)C(=S)NCN1CCNCC1,-14.2%,-9.55%,-6.1%,-12.1%,-4.05%,-9.6%
CC(=O)Nc1cc([N+](=O)[O-])ccc1CC(O)c1ccccc1 (configuration not stated),-2.25%,-17.1%,-4.1%,-15.5%,-1%,-16.4%
O=C1CCC(=O)c2cc(Br)ccc2N1,25.8%,11.8%,2.85%,13%,46.2%,23.1%
c1ccc(-c2nc3ncncc3[nH]2)cc1,7%,-10.3%,-7.65%,-13.8%,-3.45%,-5.6%
COc1cc(Cl)ccc1NC(=O)Oc1ccc(C=O)cc1OC,3.8%,10.2%,6.75%,9.85%,17.9%,10.8%
Cc1ccc(CCCC(=O)O)cc1C,-21.6%,2.65%,-7.05%,10.6%,-44.2%,-13.8%
O=C(Nc1ccccc1-c1nn(CO)c(=S)n(CO)c1=O)C(F)(F)F,40.2%,23.9%,43.2%,12.6%,-22.6%,20.2%
CC1(O)CCC2(CCC(C)(O)CC2=O)C(=O)C1 (configuration not stated),-7.85%,-9.75%,-0.45%,-2.35%,-12.6%,-14.7%
CN(C)CCCSc1n[nH]c(=O)[nH]c1=O,6.4%,2.5%,-11.3%,-19.7%,1.6%,-10.1%
NC(=O)NC(c1ccc(O)cc1)c1cc2c(cc1O)OCO2 (configuration not stated),-4%,1.9%,-11.8%,-36.8%,5.75%,-0.55%
CN1CCN(CCCO)CC1,-15.2%,3.3%,-8.85%,-16.4%,5.05%,-0.25%
COc1ccc(C)cc1S(=O)(=O)c1c(Cl)cccc1[N+](=O)[O-],-5.95%,-15.4%,2.25%,-20.5%,-1.3%,-36.8%
CCOC(=O)Nc1nc(-c2ccccc2)c(C)s1,-23.2%,-20.8%,-16.8%,-7.1%,-44.9%,-2.15%
CCCCCCCCCCCCCCCc1cc(=O)n(-c2ccc(NC(C)=O)cc2)n1C,-2%,-23.8%,-12.6%,3.1%,-1%,-9.7%
CCCCSC(N)=O,-1.5%,0%,-15.1%,10.7%,17.3%,11.2%
O=C1c2ccccc2-c2ccc3c4ccc5c6c(ccc(c7ccc1c2c73)c64)-c1ccccc1C5=O,25%,-5.4%,11.1%,-30.4%,5.75%,18.4%
O=c1c(Cl)cc(Cl)cn1S(=O)(=O)c1ccc([N+](=O)[O-])cc1,99.1% (active),95.3% (active),98.9% (active),98.7% (active),97.7% (active),98.9% (active)
CCCCCC(/C=C/c1ncccc1OCCCCCC(=O)O)=N\NC1=NCCN1,16.8%,-17.6%,-13.6%,-25.4%,-44.6%,11.7%
CCC(C)CCC(=O)C(C)C=O (configuration not stated),-0.8%,-7.3%,3%,-5.9%,-6.2%,-3.85%
COc1cc([C@@H]2OC[C@@H]3C(c4cc(OC)c5c(c4)OCO5)OC[C@@H]32)cc(OC)c1OC (some centres not stated),23.8%,-4.5%,26.6%,31.1%,4.3%,-40.8%
Clc1ccc(Cl)c2c(Br)cncc12,37.4%,10.8%,12.9%,7.05%,17.5%,22.1%

SMILES,growth inhibition [1],growth inhibition [2],growth inhibition [3],growth inhibition [4],growth inhibition [5],growth inhibition [6]
O=[N+]([O-])c1cccc(C2=NON(c3ncccn3)C3N=CC=CN23)c1 (configuration not stated),11.9%,-17.7%,14.3%,-4.9%,-9.65%,26.1%
CSC1=NC=C(C#N)C2=NC(c3ccc(Cl)cc3)NN12 (configuration not stated),1.95%,2%,17.2%,16.3%,15.8%,14.7%
NC(=O)c1cn(C2OC(CO)C(O)C2O)c2nc(N)nc(N)c2c1=O (configuration not stated),19%,19.4%,14.3%,3.9%,23.1%,45.1%
CCCCCCCC(=O)Oc1ccccc1,14.1%,-10.5%,-0.75%,-10%,-2.3%,-1.2%
Nc1nnnn1NC(=O)c1ccccc1,-2.1%,-6.8%,-5.35%,-11.5%,-6%,-11.3%
NCOC(=O)Cc1ccc(Br)cc1,14.8%,6.65%,-0.35%,-2.55%,4.15%,18.6%
O=C1NC(=O)C(F)[CH]([Ge](=[O])[O][Ge](=[O])[CH]2NC(=O)NC(=O)C2F)N1 (configuration not stated),-7.45%,-8.85%,0.2%,-7.35%,0.7%,-17.9%
CC(=O)OCC12C(OC(C)=O)C(=O)C3C(OC(C)=O)C14OC3(C)COC(=O)c1cccnc1C(C)C(C)C(=O)OC(C(OC(C)=O)C2OC(C)=O)C4(C)O (configuration not stated),-24.6%,-31.4%,-24.1%,7.85%,-16.1%,-85%
Oc1ccc(Cn2c(-c3ccc(O)cc3)nc3ccccc32)cc1,-6.95%,-5%,-10.1%,5.05%,1.4%,-13.3%
Cc1ccc(O)c(O)c1,33.9%,-13.1%,-6.45%,-8.9%,-20.3%,23.9%
O=CC1N=C1c1ccccc1 (configuration not stated),9.4%,-0.05%,0.65%,18.3%,25.9%,16.1%
Clc1ccc(/C=N/c2ccccn2)cc1,-37.2%,-51.4%,-22.8%,19.9%,-54.1%,-31.1%
CC(=O)c1c(C)c([N+](=O)[O-])c(C)c([N+](=O)[O-])c1C,2.1%,11.9%,-8.9%,-94.8%,23.4%,7.3%
CC1(C)CC(=O)C(CC(C(=O)C(=O)Nc2cc(C(F)(F)F)ccc2Cl)C(=O)c2ccco2)C(=O)C1 (configuration not stated),-1.55%,30.1%,18.9%,-22.4%,13%,19.1%
O=C1c2cc(Cl)ccc2NC(O)c2cccn21 (configuration not stated),3.45%,1.8%,-4.3%,-20.9%,-11.4%,-0.55%
COC(=O)c1cc2ccc1OCC#CC#CCOc1ccc(cc1C(=O)OC)OCC#CC#CCO2,-1.9%,5.5%,7.35%,5.75%,-0.7%,19.2%
C=Cn1c2ccccc2c2ccccc21,46.9%,18.9%,26.9%,15.2%,-6.75%,-0.55%
CCCN=C(C(C)=O)N(C)C,-1.7%,1.3%,-14.9%,6.55%,24.2%,2.85%
COc1cc2c(cc1OC)C(c1cc(OC)c(OC)c(OC)c1)C1(O)C(=O)OCC1(O)C2 (configuration not stated),20.1%,-8.25%,13.1%,21.8%,19.4%,20.2%
CCc1cccc(CC)c1NC1=CC(=O)C(=O)c2ccccc21,22.4%,11.4%,10%,18.8%,34.2%,18.2%
Cc1cc2c(c3c1C(=O)CC3)CCCC2(C)C,9.3%,3.9%,2.75%,-6.2%,2.15%,-1.8%
